Results filed as inconclusive are left out. Activity calls are given as the source filed them.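 Rule for the calls, unless noted: active = GFP response, as percent of the DMSO control, above the screen-wide mean plus 3 SD, about 139; inconclusive = no response measured because the compound's own fluorescence interfered; inactive = the rest.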
Columns and labels:
[1] = rapamycin-like changes in RPL19A-GFP expression – cell-based, S. cerevisiae, multiplex flow cytometry, primary screen (AID 1862; in the data active = percent of DMSO control GFP below about 86%;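 note: lower values mimic rapamycin by blocking the RPL19A rise seen in DMSO cells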); conditions: S. cerevisiae RPL19A-GFP strain, flow cytometry fluorescence, 3 h; at 10 µM; stronger effect = lower value
[2] = TOR pathway GLN3 branch reporter MEP2-GFP changes – S. cerevisiae, multiplex flow cytometry, primary screen (AID 1867);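 note: median GFP channel fluorescence of barcode-gated MEP2-GFP cells measured by flow cytometry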; conditions: S. cerevisiae MEP2-GFP strain, 3 h, at 10 µM, stronger effect = higher value, 100% means same as DMSO wells
[3] = TOR pathway RTG branch CIT2 reporter changes – S. cerevisiae, GFP fusion, multiplex flow cytometry, primary screen (AID 1870;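 active = percent response above a set limit, the screen-wide mean plus 3 SD, cut at about 130% in these data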;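 note: barcoded CIT2-GFP strain pooled with four other GFP strains with rapamycin as positive control; median GFP fluorescence per well over plate mean of DMSO wells so 100% = DMSO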); conditions: S. cerevisiae CIT2-GFP expression, 3 h, at 10 µM, stronger effect = higher value
[4] = TOR pathway LAP4-GFP level changes – S. cerevisiae, multiplex flow cytometry, primary screen (AID 1873;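 active = GFP signal, as percent of the solvent control, above the screen mean plus 3 SD, about 149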); conditions: S. cerevisiae LAP4-GFP expression, 3 h, at 10 µM, stronger effect = higher value
[5] = yeast AGP1-GFP level changes, GLN3 branch – cell-based, multiplex flow cytometry, S. cerevisiae, primary screen (AID 1887;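 active = GFP signal above the screen-wide mean plus 3 SD, that is over about 124.5% of the solvent control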;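 note: AGP1-GFP fusion strain of S. cerevisiae within a five-strain barcoded multiplex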); conditions: 3 h, at 10 µM, stronger effect = higher value
[6] = reduced mouse 2C T cell binding to pMHC/ICAM-1 vesicles – MLPCN validation set, flow cytometry, LFA-1/ICAM-1 modulator project, pilot screen (AID 2523;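 active = response below a set limit, under 55% cells CD8-positive and vesicle-bound, and CD8 cells' 90th-percentile brightness under 279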;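 for vesicle binding response: mean PE anti-B7-1 fluorescence of CD8+ cells relative to row control; 100% = QL9-loaded vesicles with DMSO vehicle in the same plate row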); conditions: 2C mouse CD8+ T cells, at 7 µM, stronger effect = lower value; double positive events: measured here: CD8+/vesicle+ event percentage
[7] = molecular target: Integrin beta-1 (Homo sapiens) + Integrin alpha-4 (Homo sapiens) (UniProt P13612+P05556); assay: alpha4beta1 integrin LIBS antibody binding reduction – U937 cells, HUTS-21 mAb, flow cytometry, validation set, VLA-4 allosteric modulator project, pilot screen (AID 2674;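 active = inhibition above 50%, about 3 SD of the validation set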;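 note: antibody binding induced by the VLA-4 ligand LDV present at three times its Kd; 0% = LDV ligand with antibody and no compound and 100% = antibody without LDV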); conditions: HUTS-21 LIBS mAb binding, at 6.7 µM, stronger effect = higher value, binding induced by LDV ligand
Sequence of Integrin beta-1 (Homo sapiens) + Integrin alpha-4 (Homo sapiens) (P05556 whole entry, looked up): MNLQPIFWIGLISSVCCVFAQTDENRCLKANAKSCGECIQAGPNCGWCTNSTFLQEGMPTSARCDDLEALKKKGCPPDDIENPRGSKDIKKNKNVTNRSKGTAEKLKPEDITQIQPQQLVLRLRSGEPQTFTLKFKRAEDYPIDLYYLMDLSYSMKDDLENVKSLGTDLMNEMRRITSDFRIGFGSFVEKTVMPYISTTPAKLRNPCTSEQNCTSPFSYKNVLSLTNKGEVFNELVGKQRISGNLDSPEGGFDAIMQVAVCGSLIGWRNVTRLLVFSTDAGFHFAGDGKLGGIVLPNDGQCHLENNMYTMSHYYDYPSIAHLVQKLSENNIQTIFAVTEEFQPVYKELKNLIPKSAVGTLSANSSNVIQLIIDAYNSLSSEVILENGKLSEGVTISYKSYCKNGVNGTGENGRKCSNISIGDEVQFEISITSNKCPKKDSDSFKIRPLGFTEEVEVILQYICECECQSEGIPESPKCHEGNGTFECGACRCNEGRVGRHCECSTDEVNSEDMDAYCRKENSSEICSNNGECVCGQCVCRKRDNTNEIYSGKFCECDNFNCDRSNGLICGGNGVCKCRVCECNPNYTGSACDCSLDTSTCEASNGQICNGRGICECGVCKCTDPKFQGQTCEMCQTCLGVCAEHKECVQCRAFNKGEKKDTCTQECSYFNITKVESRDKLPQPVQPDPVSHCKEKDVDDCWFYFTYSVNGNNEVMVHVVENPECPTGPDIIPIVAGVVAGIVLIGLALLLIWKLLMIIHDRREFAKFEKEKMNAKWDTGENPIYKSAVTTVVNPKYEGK
Sequence of Integrin beta-1 (Homo sapiens) + Integrin alpha-4 (Homo sapiens) (P13612 whole entry, looked up): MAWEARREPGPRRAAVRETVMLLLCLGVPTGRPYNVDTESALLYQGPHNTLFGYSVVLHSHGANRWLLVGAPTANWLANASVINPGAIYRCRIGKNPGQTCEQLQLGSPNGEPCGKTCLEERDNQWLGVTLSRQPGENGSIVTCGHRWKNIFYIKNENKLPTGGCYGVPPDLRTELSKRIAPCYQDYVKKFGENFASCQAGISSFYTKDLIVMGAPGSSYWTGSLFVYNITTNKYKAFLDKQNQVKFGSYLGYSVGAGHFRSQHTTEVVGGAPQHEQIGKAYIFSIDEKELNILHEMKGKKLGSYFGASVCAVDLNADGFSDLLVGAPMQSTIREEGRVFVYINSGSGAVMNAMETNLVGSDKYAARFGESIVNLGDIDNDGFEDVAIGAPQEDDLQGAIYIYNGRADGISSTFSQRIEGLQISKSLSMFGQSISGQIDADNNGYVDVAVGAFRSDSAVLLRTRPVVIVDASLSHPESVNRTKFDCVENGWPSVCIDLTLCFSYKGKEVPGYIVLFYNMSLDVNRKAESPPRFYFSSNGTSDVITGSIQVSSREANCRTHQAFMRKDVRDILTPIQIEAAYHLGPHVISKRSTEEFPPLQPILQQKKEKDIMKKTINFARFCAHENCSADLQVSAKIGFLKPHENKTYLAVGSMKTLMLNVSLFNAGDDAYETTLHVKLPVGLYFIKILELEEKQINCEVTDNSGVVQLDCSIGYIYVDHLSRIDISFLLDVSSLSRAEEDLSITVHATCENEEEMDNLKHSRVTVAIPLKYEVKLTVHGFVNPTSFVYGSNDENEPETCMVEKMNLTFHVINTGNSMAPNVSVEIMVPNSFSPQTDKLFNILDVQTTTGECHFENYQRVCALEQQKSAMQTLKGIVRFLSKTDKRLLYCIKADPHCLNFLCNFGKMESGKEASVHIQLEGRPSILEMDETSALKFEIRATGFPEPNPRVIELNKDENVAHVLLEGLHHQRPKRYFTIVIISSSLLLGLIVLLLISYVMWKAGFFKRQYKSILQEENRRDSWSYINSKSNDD

[8] = calorie-restriction mimetic ROS inhibitors, yeast – validation compound set, pilot screen (AID 2706;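 active = superoxide response below 65% of plate, a cut near 3 SD across the whole screen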;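 note: yeast exposed to compound for one week at 30 degrees C before staining; 100% = mean of all compound wells on the same plate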); conditions: S. cerevisiae aging, superoxide DHE fluorescence; at 10 µM; stronger effect = lower value
[9] = molecular target: Beta-adrenergic receptor kinase 1 (Homo sapiens) (UniProt P25098); assay: GRK2 binders displacing RNA aptamer, biochemical, validation, human GRK2, bead flow cytometry (AID 488806;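 active = aptamer binding inhibition above 30%, about 3 SD of noise from non-fluorescent compounds; inactive = inhibition at or below 30%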); conditions: bead-bound GRK2, FAM-aptamer displacement, at 10 µM, stronger effect = higher value
Sequence of Beta-adrenergic receptor kinase 1 (Homo sapiens) (P25098 whole entry, looked up): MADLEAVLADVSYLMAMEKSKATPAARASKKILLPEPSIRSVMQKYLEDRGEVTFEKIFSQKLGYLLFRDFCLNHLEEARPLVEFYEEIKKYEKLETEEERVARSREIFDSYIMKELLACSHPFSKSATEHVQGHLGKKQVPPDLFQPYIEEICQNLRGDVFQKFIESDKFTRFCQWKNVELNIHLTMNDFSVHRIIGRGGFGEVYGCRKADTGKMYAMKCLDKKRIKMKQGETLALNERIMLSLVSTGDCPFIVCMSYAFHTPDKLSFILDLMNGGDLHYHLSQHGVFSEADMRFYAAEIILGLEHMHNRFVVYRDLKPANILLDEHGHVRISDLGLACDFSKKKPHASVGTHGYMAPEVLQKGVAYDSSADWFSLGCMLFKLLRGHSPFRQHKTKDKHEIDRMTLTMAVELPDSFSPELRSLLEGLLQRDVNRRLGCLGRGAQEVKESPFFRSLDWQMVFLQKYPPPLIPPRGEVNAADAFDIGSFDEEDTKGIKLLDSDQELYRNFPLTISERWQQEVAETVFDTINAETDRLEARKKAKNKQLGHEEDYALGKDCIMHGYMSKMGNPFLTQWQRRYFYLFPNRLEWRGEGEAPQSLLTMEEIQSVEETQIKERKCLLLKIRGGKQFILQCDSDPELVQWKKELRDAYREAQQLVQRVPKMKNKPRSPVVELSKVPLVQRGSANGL

[10] = molecular target: Beta-2 adrenergic receptor (Homo sapiens) (UniProt P07550); assay: agonist-induced loss of surface beta2AR – cell-based, FAP fluorogen, flow cytometry, validation set, pilot screen (AID 504459;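 active = percent response above 42, roughly 3 SD of non-fluorescent test compounds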;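 note: agonist-driven loss of surface beta2AR via internalization measured by FAP dye flow cytometry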); conditions: Am2.2-beta2AR cells, at 10 µM, stronger effect = higher value
Sequence of Beta-2 adrenergic receptor (Homo sapiens) (P07550 whole entry, looked up): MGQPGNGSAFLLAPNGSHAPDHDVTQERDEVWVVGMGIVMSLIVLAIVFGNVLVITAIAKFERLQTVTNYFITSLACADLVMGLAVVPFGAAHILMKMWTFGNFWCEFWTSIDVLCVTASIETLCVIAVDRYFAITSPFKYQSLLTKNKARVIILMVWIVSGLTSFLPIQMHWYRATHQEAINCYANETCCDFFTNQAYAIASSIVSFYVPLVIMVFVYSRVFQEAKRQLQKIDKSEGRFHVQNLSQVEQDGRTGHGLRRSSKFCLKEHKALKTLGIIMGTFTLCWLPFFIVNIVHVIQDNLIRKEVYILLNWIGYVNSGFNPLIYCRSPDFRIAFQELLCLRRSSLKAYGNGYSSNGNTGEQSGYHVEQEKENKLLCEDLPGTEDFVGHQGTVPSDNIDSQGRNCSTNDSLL

[11] = molecular target: AP-2 complex subunit beta (Homo sapiens) (UniProt P63010); assay: beta-arrestin/AP2 interaction blockers – biochemical, validation set, GST-AP2 beads, flow cytometry, pilot screen (AID 504541;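 active = inhibition above 54%, about 3 SD of non-fluorescent compounds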;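 note: AP2 carries R879A mutation and is captured from E. coli lysate; bead-bound FITC arrestin peptide fluorescence measuring arrestin peptide binding to AP2; 0% = DMSO wells and 100% = excess unlabeled arrestin peptide control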); conditions: FITC arrestin peptide, at 10 µM, stronger effect = higher value, AP2 beta2 appendage fragment, R879A mutant
Sequence of AP-2 complex subunit beta (Homo sapiens) (P63010 whole entry, looked up, the tested form may be a part, one chain of several): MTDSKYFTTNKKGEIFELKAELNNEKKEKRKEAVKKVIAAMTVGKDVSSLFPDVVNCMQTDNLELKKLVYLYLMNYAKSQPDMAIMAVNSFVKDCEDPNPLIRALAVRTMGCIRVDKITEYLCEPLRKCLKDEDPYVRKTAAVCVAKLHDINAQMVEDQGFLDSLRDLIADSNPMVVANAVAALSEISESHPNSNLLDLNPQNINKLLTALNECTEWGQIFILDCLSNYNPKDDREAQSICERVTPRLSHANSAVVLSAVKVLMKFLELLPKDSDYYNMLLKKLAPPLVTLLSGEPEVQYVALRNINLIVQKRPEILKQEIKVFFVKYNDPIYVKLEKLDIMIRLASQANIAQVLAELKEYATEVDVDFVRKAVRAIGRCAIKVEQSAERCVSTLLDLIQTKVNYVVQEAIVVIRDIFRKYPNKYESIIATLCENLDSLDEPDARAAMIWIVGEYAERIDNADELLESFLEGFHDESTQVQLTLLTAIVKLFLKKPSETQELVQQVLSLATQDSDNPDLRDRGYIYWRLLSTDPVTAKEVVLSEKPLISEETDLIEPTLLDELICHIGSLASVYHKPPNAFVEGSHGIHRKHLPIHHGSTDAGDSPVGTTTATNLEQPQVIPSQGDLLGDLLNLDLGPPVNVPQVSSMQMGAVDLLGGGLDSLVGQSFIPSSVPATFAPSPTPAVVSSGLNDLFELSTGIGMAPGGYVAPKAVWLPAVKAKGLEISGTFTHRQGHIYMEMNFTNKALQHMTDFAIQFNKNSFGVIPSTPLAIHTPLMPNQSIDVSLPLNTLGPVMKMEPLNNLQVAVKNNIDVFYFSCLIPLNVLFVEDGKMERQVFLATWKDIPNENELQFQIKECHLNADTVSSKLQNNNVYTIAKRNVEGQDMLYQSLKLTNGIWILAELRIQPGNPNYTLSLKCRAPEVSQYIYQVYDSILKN

[12] = cytosolic pH regulators acting via V-ATPase – S. cerevisiae, pHLuorin, HTS validation (AID 504600; in the data active = response above about 15%;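 note: plate controls were DMSO for no effect and reference compound for full effect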); conditions: V-ATPase proton transport, at 10 µM, stronger effect = higher value
[13] = test system: anti-desmoglein-3 scFv antibody binding to human DSG3; assay: blockers of pathogenic pemphigus antibody–desmoglein-3 binding – biochemical, validation compound set, bead-based, flow cytometry, pilot screen (AID 588368;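 active = binding below the plate cutoff, the plate median minus 3 SD, with a reading above zero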;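 note: signal is the median channel fluorescence of bead-bound GFP antibody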); conditions: Protein G beads, DSG3-Fc, scFv-GFP binding, at 10 µM, stronger effect = lower value
[14] = Nile Red efflux blockade in pump-expressing yeast – validation compound set, multiplex, phenotypic, pilot screen (AID 588506;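 active = efflux inhibition above 0.42, the validation set average plus 4 SD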;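 note: Nile Red retained in cells so higher fluorescence means more efflux inhibition; 0 = negative control wells and 1 = enniatin B 25 µM full block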); conditions: S. cerevisiae pump-expressing triplex, Nile Red efflux flow cytometry; at 10 µM; stronger effect = higher value; the pumps come from Candida albicans
[15] = molecular target: ATP-binding cassette sub-family B member 6 (Homo sapiens) (UniProt Q9NP58); assay: blockers of ABCB6-driven porphyrin uptake – K562-ABCB6 cells, flow cytometry, validation set, pilot screen (AID 588550;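 active = inhibition above the screen-wide mean plus 3 SD, about 51%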;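 note: 0% = DMSO wells and 100% = benzethonium chloride 70 µM positive control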); conditions: K562-ABCB6 porphyrin accumulation, 1 h, at 10 µM, stronger effect = higher value
Sequence of ATP-binding cassette sub-family B member 6 (Homo sapiens) (Q9NP58 whole entry, looked up): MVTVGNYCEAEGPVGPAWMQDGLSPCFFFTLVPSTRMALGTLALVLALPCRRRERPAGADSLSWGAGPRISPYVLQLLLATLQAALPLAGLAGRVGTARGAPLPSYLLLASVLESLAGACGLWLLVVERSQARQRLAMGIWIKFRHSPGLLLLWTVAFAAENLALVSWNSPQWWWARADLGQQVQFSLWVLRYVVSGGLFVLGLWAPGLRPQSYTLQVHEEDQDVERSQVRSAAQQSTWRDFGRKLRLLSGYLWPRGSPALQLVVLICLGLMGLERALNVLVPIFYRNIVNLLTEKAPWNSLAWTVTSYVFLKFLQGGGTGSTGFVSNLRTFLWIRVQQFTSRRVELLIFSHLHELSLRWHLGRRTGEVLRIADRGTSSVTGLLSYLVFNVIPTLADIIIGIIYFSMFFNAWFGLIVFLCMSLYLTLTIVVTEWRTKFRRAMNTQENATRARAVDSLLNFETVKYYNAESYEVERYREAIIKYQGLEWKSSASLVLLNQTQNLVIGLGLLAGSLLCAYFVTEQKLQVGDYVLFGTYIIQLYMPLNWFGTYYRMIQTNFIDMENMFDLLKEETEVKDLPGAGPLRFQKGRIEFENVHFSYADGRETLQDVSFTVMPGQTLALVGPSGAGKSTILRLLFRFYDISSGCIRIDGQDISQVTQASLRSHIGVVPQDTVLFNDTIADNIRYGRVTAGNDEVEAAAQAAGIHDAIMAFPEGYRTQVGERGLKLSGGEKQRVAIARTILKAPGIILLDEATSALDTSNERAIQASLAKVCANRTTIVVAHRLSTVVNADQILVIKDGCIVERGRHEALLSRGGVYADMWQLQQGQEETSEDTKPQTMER

[16] = AML differentiation inducers, ER-HoxA9 marrow cells – cell-based, GFP/MAC1 double positive, flow cytometry, validation set, primary screen (AID 588685;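 active = differentiation response of at least 50%, scaled between solvent and reference control, from cells with both markers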;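 note: compound exposure lasts four days before antibody staining and flow analysis; 0% = DMSO wells and 100% = 5 µM fulvestrant positive control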); conditions: stronger effect = higher value, normalized: vehicle 0, fulvestrant 100

Cn1cc(C2N3CC4(C)CN2CC(C)(C3)C4=O)c2ccccc21 (stereo not given)
inactive: percent of DMSO control GFP [1] 102% | GFP response vs DMSO [2] 107% | percent response of DMSO control [3] 98.9% | GFP response vs DMSO [4] 94% | GFP response, % of DMSO [5] 104% | vesicle binding response [6] 485% | inhibition [7] 0.58% | superoxide response (% of plate) [8] 101% | aptamer binding inhibition [9] 2% | response [10] -3.83% | inhibition [11] -3.74% | response [12] -6.53% | binding (% of control) [13] 95.1% | efflux inhibition (fraction of control) [14] -0.01 | inhibition [15] -4% | differentiation response [16] -7.57%
50.6%: double positive events [6]

CCc1cc2c(=O)c(-c3nc(C)cs3)c(CCCC(=O)O)oc2cc1O
inactive: percent of DMSO control GFP [1] 103% | GFP response vs DMSO [2] 108% | percent response of DMSO control [3] 102% | GFP response vs DMSO [4] 98% | GFP response, % of DMSO [5] 100% | inhibition [7] 1.62% | superoxide response (% of plate) [8] 105% | aptamer binding inhibition [9] 2% | response [10] -4.49% | inhibition [11] -6.82% | response [12] -0.76% | binding (% of control) [13] 114% | efflux inhibition (fraction of control) [14] -0.2 | inhibition [15] -3% | differentiation response [16] 2.2%
active: vesicle binding response [6] 39.1%
54.4%: double positive events [6]

Cn1cc(/C=C/C(=O)c2ccccc2)c2ccccc21
inactive: percent of DMSO control GFP [1] 98% | GFP response vs DMSO [2] 107% | percent response of DMSO control [3] 87.2% | GFP response vs DMSO [4] 133% | GFP response, % of DMSO [5] 89.7% | vesicle binding response [6] 230% | inhibition [7] -1.79% | superoxide response (% of plate) [8] 102% | aptamer binding inhibition [9] 1% | response [10] 32.6% | inhibition [11] 4.67% | response [12] -2% | binding (% of control) [13] 101% | efflux inhibition (fraction of control) [14] -0.1 | inhibition [15] 4% | differentiation response [16] -10.4%
58.1%: double positive events [6]

CSCC[C@H](NC(=O)OC(C)(C)C)C(=O)N1CCC(C(=O)N[C@@H](C)C(=O)O)CC1
65.4%: double positive events [6]
inactive: percent of DMSO control GFP [1] 99.6% | GFP response vs DMSO [2] 105% | percent response of DMSO control [3] 102% | GFP response vs DMSO [4] 89.4% | GFP response, % of DMSO [5] 98.8% | vesicle binding response [6] 154% | inhibition [7] 9.71% | superoxide response (% of plate) [8] 98.8% | aptamer binding inhibition [9] 2% | response [10] 6.5% | inhibition [11] -16% | response [12] -1.98% | binding (% of control) [13] 103% | efflux inhibition (fraction of control) [14] -0.22 | inhibition [15] 8% | differentiation response [16] 0.41%

NS(=O)(=O)c1cc2c(cc1Cl)NCNS2(=O)=O
62.4%: double positive events [6]
inactive: percent of DMSO control GFP [1] 99.7% | GFP response vs DMSO [2] 102% | percent response of DMSO control [3] 95.7% | GFP response vs DMSO [4] 132% | GFP response, % of DMSO [5] 123% | vesicle binding response [6] 245% | inhibition [7] -4.52% | superoxide response (% of plate) [8] 89.4% | aptamer binding inhibition [9] -2% | response [10] -19.4% | inhibition [11] -24.8% | response [12] 0.56% | binding (% of control) [13] 105% | efflux inhibition (fraction of control) [14] 0 | inhibition [15] 2% | differentiation response [16] -11.9%

COc1ccccc1C(=O)Oc1ccc2c(c1)O/C(=C\c1ccncc1)C2=O
63.9%: double positive events [6]
inactive: percent of DMSO control GFP [1] 94.7% | GFP response vs DMSO [2] 105% | percent response of DMSO control [3] 97.7% | GFP response vs DMSO [4] 126% | GFP response, % of DMSO [5] 105% | vesicle binding response [6] 274% | inhibition [7] -58.2% | superoxide response (% of plate) [8] 119% | aptamer binding inhibition [9] -1% | response [10] -22.5% | inhibition [11] 3.83% | response [12] 0.47% | binding (% of control) [13] 103% | efflux inhibition (fraction of control) [14] 0.17 | inhibition [15] -9% | differentiation response [16] 10.8%

O=C1CCc2cc(OCCCCc3nnnn3C3CCCCC3)ccc2N1
inactive: percent of DMSO control GFP [1] 92.4% | GFP response vs DMSO [2] 136% | percent response of DMSO control [3] 101% | GFP response vs DMSO [4] 85.3% | GFP response, % of DMSO [5] 92.2% | vesicle binding response [6] 194% | inhibition [7] -5.18% | superoxide response (% of plate) [8] 102% | aptamer binding inhibition [9] 6% | response [10] -6.49% | inhibition [11] -4.26% | response [12] -1.32% | binding (% of control) [13] 96.9% | efflux inhibition (fraction of control) [14] -0.09 | inhibition [15] 11% | differentiation response [16] 8.19%
67%: double positive events [6]

O=C(O)Cc1ccc(O)c(F)c1
inactive: percent of DMSO control GFP [1] 91.5% | GFP response vs DMSO [2] 135% | percent response of DMSO control [3] 101% | GFP response vs DMSO [4] 80.9% | GFP response, % of DMSO [5] 91% | vesicle binding response [6] 175% | inhibition [7] -9.06% | superoxide response (% of plate) [8] 111% | aptamer binding inhibition [9] 4% | response [10] -7.58% | inhibition [11] 5.41% | response [12] 1.04% | binding (% of control) [13] 100% | efflux inhibition (fraction of control) [14] 0.19 | inhibition [15] 10% | differentiation response [16] -4.09%
61.7%: double positive events [6]

OC(CCN1CCCC1)(c1ccccc1)C1CCCCC1 (stereo not given)
63.6%: double positive events [6]
inactive: percent of DMSO control GFP [1] 87.3% | GFP response vs DMSO [2] 134% | percent response of DMSO control [3] 102% | GFP response vs DMSO [4] 80.9% | GFP response, % of DMSO [5] 89.4% | vesicle binding response [6] 284% | inhibition [7] 0.64% | superoxide response (% of plate) [8] 93.8% | aptamer binding inhibition [9] -1% | response [10] 6.72% | inhibition [11] 34.9% | response [12] -6.1% | binding (% of control) [13] 97.4% | efflux inhibition (fraction of control) [14] 0.12 | differentiation response [16] -4.91%
active: inhibition [15] 109%

O=C1OC(Nc2ccc3c(c2)OCO3)c2ccccc21 (stereo not given)
inactive: percent of DMSO control GFP [1] 99.4% | GFP response vs DMSO [2] 105% | percent response of DMSO control [3] 93.1% | GFP response vs DMSO [4] 114% | GFP response, % of DMSO [5] 97.3% | vesicle binding response [6] 185% | inhibition [7] -22.2% | superoxide response (% of plate) [8] 99.6% | aptamer binding inhibition [9] 3% | response [10] 10.6% | inhibition [11] -3.85% | response [12] 0.82% | binding (% of control) [13] 100% | efflux inhibition (fraction of control) [14] 0.02 | inhibition [15] -1% | differentiation response [16] 21.8%
63.1%: double positive events [6]

Source: PubChem BioAssay
